Out of some 320,000 compounds screened, about 1,300 (0.41%) were called active. Inconclusive results (about 3%) are left out. How the calls were made is not given here. A selection follows. Entries with a potency or affinity are not part of this list.
assay: growth inhibition of non-replicating M. tuberculosis (AID 488890); conditions: Mycobacterium tuberculosis non-replicating, at 25 µM, stronger effect = higher value;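 further: plate controls were DMSO cells for no effect and high antibiotic wells for full effect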

Compared with COC(=O)c1nn(-c2cccc(C)c2)c2nnc(Cc3ccc(C)cc3)c(=O)n12, CCOc1ccc(CCNC(=O)CCn2nc(C)c3c(C)n(-c4ccccc4)nc3c2=O)cc1 is lower in inhibition: -0.72% for the first, -11.8% for the second.

First: COc1ccc(NC(=O)N2CCCC2C(=O)NC2CCCC2)cc1 (stereo not given)
Second: COC(=O)c1ccccc1S(=O)(=O)N1CCC(C(=O)NCC2CCCO2)CC1 (stereo not given)
The inhibition of the first is lower: -20.1% for the first, -9.14% for the second.

Compared with COc1ccccc1N1CCN(C(=O)C2CC=CCC2C(=O)O)CC1 (stereo not given), CC(=O)N1CCN(c2ccc(NC(=O)c3ccc4c(c3)OCCO4)cc2Cl)CC1 is higher in inhibition: -0.47% for the first, 27.7% for the second.

Compared with COc1cccc2c1OCC(C(=O)O)C2 (stereo not given), COc1ccccc1/C=C/C=N/NC(=O)c1cnccn1 is higher in inhibition: -4.89% for the first, 5.21% for the second.

Compared with CCOC(=O)C1CCN(C(=O)c2ccc3c(=O)n4c(nc3c2)CCCCC4)CC1, O=C(c1cccc2ccccc12)N1CCCCC1 is higher in inhibition: -14.7% for the first, -8.51% for the second.

Compared with Cn1nc(-c2ccccc2)c(/C=N/O)c1Cl, Cc1nnc(-c2ccccc2)nc1N(C)C is higher in inhibition: -12.1% for the first, 21.8% for the second.

Compared with O=Nc1c(-c2ccccc2)[nH]n(-c2ccccc2)c1=O, CC1(C)OC(c2ccccc2)=C/C(=C/C=Nc2ccccc2)O1 is lower in inhibition: 63% for the first, 14.4% for the second.

First: Cc1sc2ncnc(N3CCCCC3C)c2c1C (stereo not given)
Second: Cc1cc(C)n(-c2nc(NCC(C)O)c3c4c(sc3n2)CCCC4)n1 (stereo not given)
The inhibition of the first is lower: 32.6% for the first, 79.3% for the second.

Compared with CCOc1ccc(S(=O)(=O)N2CCCC(C(=O)NCc3ccccc3)C2)cc1 (stereo not given), Cc1cccc(OCC(=O)OC(C)C(=O)Nc2ccc(S(=O)(=O)N3CCCCC3)cc2)c1 (stereo not given) is higher in inhibition: -11.6% for the first, 17.6% for the second.

First: CN(C)C=NC(=O)c1cn(-c2ccc(F)cc2)c(=O)c2ccccc12
Second: CCOc1ccc(-c2cc(C(=O)O)c3ccccc3n2)cc1
The inhibition of the first is lower: -9.03% for the first, 0.34% for the second.

First: O=C(N/N=C/C=C/c1ccccc1)c1cnccn1
Second: O=C(N/N=C/C=C\c1ccccc1)c1cnccn1
The inhibition of the first is higher: 15.9% for the first, 11.4% for the second.

Compared with O=C(N/N=C/C=C/c1ccccc1[N+](=O)[O-])c1cccnc1, O=C(N/N=C/C=C\c1ccccc1[N+](=O)[O-])c1cccnc1 is lower in inhibition: -8% for the first, -10.7% for the second.

First: O=C(N/N=C/C=C/c1ccco1)c1cnccn1
Second: O=C(N/N=C/c1ccco1)c1ccncc1
The inhibition of the first is lower: -12.5% for the first, 54.4% for the second.

First: COc1ccccc1/C=C/C=N/NC(=O)c1ccccn1
Second: Cn1cc(C(=O)N/N=C/C=C/c2ccccc2)ccc1=O
The inhibition of the first is higher: 70.9% for the first, -14.3% for the second.

First: COc1ccc(CNC(=O)c2ccc[nH]2)cc1
Second: COc1ccc(NC(=S)NCc2ccc(F)cc2)c(OC)c1
The inhibition of the first is higher: 34.3% for the first, 14.9% for the second.

First: C=C(C)CSc1nnc(-c2cc(OC)c(OC)c(OC)c2)n1N
Second: COc1ccc(C2C(C(C)=O)=C(C)Nc3ncnn32)c(OC)c1OC (stereo not given)
The inhibition of the first is lower: -11% for the first, -4.13% for the second.

First: COc1ccc(C2=NN(C(=O)CN3CCCC3)C(c3ccc(OC)cc3)C2)cc1 (stereo not given)
Second: COc1ccc(/C=C/c2cc(C(=O)O)c3ccccc3n2)cc1
The inhibition of the first is lower: -5.46% for the first, 3.28% for the second.

First: O=C(N/N=C/c1ccncc1)c1ccccc1
Second: C/C(=N/NC(=O)c1ccncc1)c1ccccc1
The inhibition of the first is higher: 67.6% for the first, 49.1% for the second.

Going from O=C(O)CC/C(=N\NC(=O)c1ccncc1)c1ccccc1 to CC(/C=N/NC(=O)c1ccncc1)=C\c1ccccc1, the inhibition rises from 37.3% to 56.6%.

Compared with Cc1ccccc1N=C/C=C1/C=C(c2ccccc2)OC(C)(C)O1, Cc1ccccc1NC(=O)OCc1ccccc1 is higher in inhibition: 32.8% for the first, 71.6% for the second.

Compared with O=C(N/N=C/C=C/c1ccccc1)c1ccc(Br)cc1, O=C(N/N=C/C(Br)=C/c1ccccc1)c1cccnc1 is higher in inhibition: -16.8% for the first, 56.4% for the second.

First: C/C=C/C=N\NC(=O)c1ccncc1
Second: O=C(O)CCN1C(=O)/C(=C\c2ccncc2)SC1=S
The inhibition of the first is higher: 57.5% for the first, 38.8% for the second.

Going from CCCOc1ccc(Cc2c(O)nc(SC)[nH]c2=O)cc1 to CCCCn1c(N)c(N(CC)C(=O)CCc2ccccc2)c(=O)[nH]c1=O, the inhibition rises from 8.21% to 9.68%.

Going from CCC1(c2ccccc2)NC(=O)N(CC(=O)NC2CCCCCC2)C1=O (stereo not given) to CC1CC(=O)Nc2ccccc2N1C(=O)CN1CCN(C=O)CC1 (stereo not given), the inhibition falls from 15.6% to 4.41%.

First: CCOC(=O)c1nn(-c2ccc(Cl)cc2C)ccc1=O
Second: Cc1c(C(=O)N(C)C)c2cc(Cl)ccc2n1O
The inhibition of the first is lower: -14.1% for the first, 8.07% for the second.

First: COc1ccc(C(=O)COC(=O)c2ccc(-n3cnnn3)cc2)c(OC)c1
Second: Cc1ccc(C(=O)NCC(=O)OCn2nnc3ccccc3c2=O)cc1
The inhibition of the first is lower: -4.6% for the first, 4.09% for the second.

Going from COc1cccc(C(=O)Nc2ccccc2F)c1 to Cc1cc(C(=O)Nc2ccccc2C)on1, the inhibition rises from -15.1% to -6.92%.

Compared with O=C(COC(=O)/C=C/c1ccco1)NCc1ccc(Cl)cc1, CCc1ccc(C(=O)COC(=O)CNC(=O)c2ccc(Br)o2)cc1 is lower in inhibition: 44.8% for the first, 43.3% for the second.

First: COc1ccccc1C(=O)OCCN=C1NS(=O)(=O)c2ccccc21
Second: O=C(OCc1cncs1)c1ccccc1Cl
The inhibition of the first is lower: 3.36% for the first, 32.7% for the second.

Compared with O=c1oc(-c2cccc([N+](=O)[O-])c2)nc2ccccc12, Cc1ccc2nc(-c3ccccc3)oc(=O)c2c1 is higher in inhibition: 67.8% for the first, 76.6% for the second.

Going from COc1ccc(-c2csc3nc(-c4ccc(C)cc4)oc(=O)c23)cc1OC to COc1cc(OC)cc(-c2cc3ccccc3c(=O)o2)c1, the inhibition rises from 2% to 9.55%.

Compared with CCOc1ccc(-c2nnc(-c3ccccc3)o2)cc1, Brc1ccc(CSc2nnc(-c3cccnc3)o2)cc1 is lower in inhibition: 78.4% for the first, -15.4% for the second.

Going from COc1ccc(-n2c(/C=C/c3ccc(O)cc3)nc3ccccc3c2=O)cc1 to CCN(CC)c1ccc(-c2nnc(SCC(=O)Nc3ccccc3C#N)n2-c2ccccc2)cc1, the inhibition rises from 20.1% to 41%.

Compared with O=[N+]([O-])c1ccc(C=Nc2cccc3ccccc23)s1, Cc1ccccc1-c1cnn(-c2cccc([N+](=O)[O-])c2)c1N is lower in inhibition: 68.5% for the first, 14.7% for the second.

Going from O=S(=O)(Cc1ccccc1)N1CCCc2ccccc21 to O=C1CCCN1CC(O)CS(=O)(=O)Cc1ccccc1 (stereo not given), the inhibition falls from 28.1% to -12.3%.

Going from Cc1[nH]c2ccc(C(=O)NCCCN(C)C3CCCCC3)cc2c1C to CN(C(=O)COC(=O)c1ccc(Cl)cc1N)C1CCCCC1, the inhibition rises from 7.44% to 24.6%.

First: Cc1sc2nc(SCC(=O)NCCOCCO)n(C)c(=O)c2c1C
Second: CCOC(=O)CSc1nnc(CNC(=O)c2cccs2)n1-c1cccc(C)c1
The inhibition of the first is lower: -0.17% for the first, 33% for the second.

Going from Cc1nn(Cc2ccccc2)c2c1C(c1ccc(Cl)cc1)C(C#N)=C(N)O2 (stereo not given) to CC1(C)CC(=O)C2=C(C1)OC(N)=C(C#N)C2c1ccccc1 (stereo not given), the inhibition rises from 11.4% to 24.7%.

Compared with COC(=O)c1sccc1NC(=O)c1c(-c2ccccc2)noc1C, Cc1cccn2c(NC(=O)c3cccs3)c(-c3ccccc3)nc12 is lower in inhibition: 27.9% for the first, -0.63% for the second.

Going from c1ccc(C2C3=C(Nc4ncnn42)c2ccccc2CCC3)cc1 (stereo not given) to c1ccc(-c2nnc(-c3ccccn3)c(-c3ccccn3)n2)nc1, the inhibition rises from 9.65% to 10.5%.

First: CCCC(=O)C1=C(O)C(C(=O)OC)C(C)(C)CC1=NC(C)C (stereo not given)
Second: CCCC(=O)Nc1ccc(C(=O)/C=C/c2ccc(SC)cc2)cc1
The inhibition of the first is lower: -5.24% for the first, 42.6% for the second.

Compared with CC(C)(C)c1ccc(-n2ncc3c2CCCC3NC(=O)CCN2CCCO2)cc1 (stereo not given), Cc1ccc(CC(=O)N2CCN(C)CC2)cc1 is lower in inhibition: 19.6% for the first, -6.84% for the second.

First: O=c1oc(-c2ccco2)nc2ccccc12
Second: Cc1cc(=O)[nH]c(SC/C=C/c2ccccc2)n1
The inhibition of the first is lower: 28.8% for the first, 69.8% for the second.

First: Cc1c2cnn(CC(=O)Nc3c(F)c(F)cc(F)c3F)c(=O)c2c(C)n1Cc1ccccc1F
Second: O=C(Nc1ccccc1N1CCOCC1)C1=NN(c2c(F)c(F)cc(F)c2F)C(=O)CC1
The inhibition of the first is higher: 0.29% for the first, -3.73% for the second.

Going from CN(C)C(CNC(=O)CCOc1ccccc1)c1ccco1 (stereo not given) to Cn1c(CNC(=O)CNS(=O)(=O)c2ccccc2)cc(=O)n(C)c1=O, the inhibition falls from 13.7% to -2.98%.

Going from Fc1ccccc1CSc1nc2ncccc2[nH]1 to O=C(CSc1n[nH]c(=O)n1-c1cccnc1)Nc1ccccc1Cl, the inhibition falls from 23.3% to -0.8%.

First: Cn1c(C(=O)N[C@@H](Cc2ccccc2)C(=O)O)cc2cc(F)ccc21
Second: CC1(C)CC(=O)C2=C(C1)OC(N)=C(C#N)C2Cc1ccccc1 (stereo not given)
The inhibition of the first is lower: -8.03% for the first, 25% for the second.

Going from Cc1ccc(N2C(=O)NC(NC(=O)C(C)(C)C)(C(F)(F)F)C2=O)cc1C (stereo not given) to COc1cc2c(cc1OC)C(c1cc3cccc(C)c3[nH]c1=O)N(C(=O)c1ccco1)CC2 (stereo not given), the inhibition rises from -24.4% to 30.4%.

First: Cc1cc(C)n(-c2nc(SCC(=O)O)c3c4c(sc3n2)COC(C)(C)C4)n1
Second: Cc1cc(C)n(-c2nc(SCCN(C)C)c3c4c(sc3n2)COC(C)(C)C4)n1
The inhibition of the first is higher: 78.8% for the first, 65.5% for the second.

Compared with Cc1cc(C)n(-c2nc(NCCCN(C)C)c3c4c(sc3n2)CCCC4)n1, Cc1cc2oc(=O)cc(CN3CCc4ccccc43)c2cc1Cl is lower in inhibition: 75.9% for the first, -0.24% for the second.

First: COc1cc(CNc2ccc3[nH]c(=O)[nH]c3c2)ccc1OCc1ccc(Cl)cc1
Second: COc1ccc(CCn2c(N)cc(=O)[nH]c2=S)cc1OC
The inhibition of the first is higher: 32.9% for the first, 10.4% for the second.

Going from CC(=O)c1ccc(OC(=O)c2ccc(Br)o2)cc1 to O=C(OCc1cnc(Cl)s1)c1ccccc1Cl, the inhibition falls from 79.1% to 56.8%.

First: CNc1c([N+](=O)[O-])cnn1-c1ccccc1Cl
Second: O=C(Nc1nccs1)c1ccc(Cl)c([N+](=O)[O-])c1
The inhibition of the first is higher: 10.6% for the first, -5.17% for the second.

Going from N#Cc1ccsc1NC(=O)c1cccc([N+](=O)[O-])c1 to O=[N+]([O-])c1cccc(-c2nnc(SCc3cccnc3)o2)c1, the inhibition rises from 2.42% to 43.9%.

First: CN(C(=O)COC(=O)c1cc(NS(=O)(=O)c2cc([N+](=O)[O-])ccc2Cl)ccc1O)C1CCCCC1
Second: O=[N+]([O-])c1ccc(CSc2nnc(-c3cnccn3)o2)cc1
The inhibition of the first is lower: 35.1% for the first, 66.9% for the second.

Going from C[C@@H]1CCCCCCCCC(=O)OCCN(C(=O)OC(C)(C)C)[C@H](C)CCCCCCCCC(=O)OCCN(C(=O)OC(C)(C)C)[C@H](C)CCCCCCCCC(=O)OCCN(C(=O)OC(C)(C)C)[C@H](C)CCCCCCCCC(=O)OCCN1C(=O)OC(C)(C)C to CC1CCN(C(=O)CN(CCc2ccccc2)S(C)(=O)=O)CC1, the inhibition rises from -3.81% to -0.19%.

Going from Clc1ccc(CSc2nnc(-c3cccnc3)o2)cc1 to O=C(O)CCCN1C(=O)/C(=C/c2ccncc2)SC1=S, the inhibition rises from 47.9% to 65%.

Work on O=C(c1cccc(F)c1F)N1CCCC1 yielded an inhibition of -8.96%.

Reference: PubChem BioAssay AID488890 (Southern Research Specialized Biocontainment Screening …, 2010)
